# TGFb SMAD3 inh: TGF-b pathway inhibition. HepG2 CAGA-GFP TGF-b/SMAD3 reporter, GFP fluorescence, 18 h; TGF-beta stimulated, 500 pg/mL final. Potency, µM (doses to about 46.1 µM), for the others: at the top dose activity, negative = inhibition, actives largely listed as inhibitors. 410,000 tested, 1.2% active. AID 588855; note: potency is the fitted concentration of half-maximal effect; % is set by controls: 0 for no effect and ±100 for the full control effect; nearly all actives have a fitted effect of over 65% in size
#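 Smad-responsive CAGA-GFP expression was quantified in HEPG2 cells exposed to compounds and 500 pg/mL final TGF-beta for 18 h at 37 degrees C; unstimulated wells defined full inhibition.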
# TDP1 cell CPT: growth inhibition of DT40 Tdp1-/-;hTDP1 cells with camptothecin (screen for TDP1 inhibitors); chicken DT40 Tdp1-/-;hTDP1 cells + 20 nM CPT, ATP luminescence, 48 h; Potency, µM (titrated, usually from 46.2 µM), inactives show at the top dose activity change, negative = growth inhibition, hits mostly inhibitors; 420,000 tested, 12% active; AID 686979; note: potency is the fitted concentration of half-maximal effect; % is set by controls: 0 for no effect and ±100 for the full control effect; nearly all actives have a fitted effect of over 55% in size
#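 Chicken DT40 Tdp1-/- cells complemented with human TDP1, 400 cells/well, exposed to compounds plus 20 nM camptothecin for at least 48 h at 37 C; viability read as ATP content by CellTiter-Glo luminescence.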
# HepG2 viability: counter-screen for TGF-b inhibitors: cytotoxicity in HepG2 cells; HepG2 CAGA-GFP viability, ATP luminescence, 18 h; Potency, µM (highest dose often 46.1 µM), for inactives: at the top dose activity change, negative = cytotoxicity, usual class: cytotoxic; 410,000 tested, 0.76% active; AID 588856; note: potency is the fitted concentration of half-maximal effect
#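 HepG2 CAGA-GFP cells (1000/well, DMEM with 1% FBS) received compound, then TGF-beta at 500 pg/mL final, and were incubated 18 hours at 37 degrees C. Viability was read by CellTiter-Glo luminescence. Media-only wells were set as complete cell-killing and DMSO as no toxicity.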
# S-ASM inh: blocks human secretory acid sphingomyelinase; P17405; placental ASM, HMU-PC fluorogenic substrate, 60 min; Potency, µM (titrated, usually from 57.5 µM), inactives show top-dose activity change, negative = inhibition, usual class: inhibitors; 340,000 tested, 0.006% active; note: potency is the fitted concentration of half-maximal effect
# Target sequence (P17405 47-631 limits assumed): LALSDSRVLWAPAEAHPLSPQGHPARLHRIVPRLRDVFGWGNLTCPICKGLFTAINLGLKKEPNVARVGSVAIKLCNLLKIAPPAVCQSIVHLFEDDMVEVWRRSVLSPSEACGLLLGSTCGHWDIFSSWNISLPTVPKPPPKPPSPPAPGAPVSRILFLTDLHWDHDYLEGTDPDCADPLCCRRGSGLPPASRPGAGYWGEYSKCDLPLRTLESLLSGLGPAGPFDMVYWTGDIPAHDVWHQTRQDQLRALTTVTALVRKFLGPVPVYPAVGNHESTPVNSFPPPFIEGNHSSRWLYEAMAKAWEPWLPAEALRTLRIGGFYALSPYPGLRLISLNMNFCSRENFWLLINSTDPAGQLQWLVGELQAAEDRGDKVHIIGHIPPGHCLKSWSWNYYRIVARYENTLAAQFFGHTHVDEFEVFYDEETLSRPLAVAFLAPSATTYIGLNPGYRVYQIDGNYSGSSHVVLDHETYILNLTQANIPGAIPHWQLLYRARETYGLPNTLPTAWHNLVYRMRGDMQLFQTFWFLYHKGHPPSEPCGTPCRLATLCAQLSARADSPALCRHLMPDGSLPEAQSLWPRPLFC
#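 qHTS format. ASM enzyme prepared from human placenta hydrolyses the fluorogenic substrate HMU-PC0 (9 uM final) over 60 min at 37 °C after a 10 min compound preincubation.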
# IL1B secr inh: inflammasome signaling inhibition, IL-1 beta readout. THP-1 LPS/ATP IL-1B secretion, AlphaLISA, 16 h; stronger effect = lower value. activity change, % at 57.5 µM. 360,000 tested, 4.7% active. AID 743279; in the data active = activity change below about -50%; inconclusive = mostly about -30% to -49%; note: % is set by controls: 0 for no effect and ±100 for the full control effect
#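 Secreted IL-1B measured by AlphaLISA bead assay after 16 h compound exposure of THP-1 cells; compounds (final up to 57.5 uM) added 1 h before LPS (250 ng/mL) and ATP (1.25 mM) stimulation; lower signal means less secretion.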
# DT40 TDP1 no CPT: qHTS for Inhibitors of human tyrosyl-DNA phosphodiesterase 1 (TDP1): qHTS in cells in absence of CPT | DT40 Tdp1-/- hTDP1 cells, no CPT, ATP luminescence, 48 h | AID 686978, 2013 | 420,000 tested, 15% active | Potency, µM (highest dose often 46.2 µM), for the others: top-dose activity change, negative = growth inhibition, hits mostly inhibitors; note: potency is the fitted concentration of half-maximal effect; % is set by controls: 0 for no effect and ±100 for the full control effect; nearly all actives have a fitted effect of over 55% in size
#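 Chicken DT40 Tdp1-/- cells stably complemented with human TDP1 were seeded at 400 cells/well with DMSO in place of 20 nM camptothecin. After compound pinning, cells grew at least 48 hr at 37 °C; viability read by CellTiter-Glo luminescence.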
# Starred values were filed as active, the others as inactive; u = inconclusive; x = not tested or not shown. An excerpt weighted towards active compounds, which were near 19% of everything screened. Unless noted, calls come from the whole dose curve; as a rule, active = well fitted curve in the direction sought with a large enough effect; inconclusive = small, poorly fitted or top-dose-only effect, or another doubt; inactive = no such curve, though single readings can be large; an effect the other way counts as inactive or inconclusive.
SMILES,TGFb SMAD3 inh,TDP1 cell CPT,HepG2 viability,S-ASM inh,IL1B secr inh,DT40 TDP1 no CPT
COc1ccccc1NS(=O)(=O)c1ccc(-c2cc(C)no2)s1,-6%,7.3µM*,6%,-3%,56,7.3µM*
O=C(COC(=O)CNC(=O)c1ccc(Cl)cc1)Nc1ccc(Cl)cc1C(F)(F)F,4%,16%,-21%,-2%,23,-1%
COc1ccc(Br)cc1CNC(=O)C1CCN(S(=O)(=O)N2CCCC2)CC1,0%,-4%,-5%,-2%,-9,-29%
Cc1ccc2c(c1)N(C(=O)N1CCC(C(=O)NCc3ccccc3C)CC1)CC(C)O2 (stereo unspecified),u,21µM*,-17%,x,x,16µM*
CCOC(=O)[C@@H]1[C@H]2COc3ccccc3[C@H]2N2C(=O)N(c3cccc(C)c3)C(=O)[C@]12C,-4%,-9%,-16%,-5%,8,-6%
Oc1cc(Nc2cccnc2)cc2cccnc12,u,x,-57%,2%,x,x
OC(c1cccc(Cl)c1)c1ncc(-c2cccc3ccccc23)[nH]1 (stereo unspecified),u,21µM*,-43%,x,-21,16µM*
CCN(CC)S(=O)(=O)c1ccc(-c2nnc(SCC(=O)N3c4ccccc4CC3C)n2CC)cc1 (stereo unspecified),u,15µM*,4%,0%,3,21µM*
COC(=O)CCCCCn1c(-c2ccccc2)cn2c3c(=O)n(C)c(=O)n(C)c3nc12,-22%,-18%,-38%,x,x,u
CCCCN(Cc1ccccc1)C(=O)c1oc(=O)c2ccccc2c1-c1ccc(C)cc1,u,21µM*,-27%,x,x,u
CCOC(=O)C1Nc2c(F)cc(C)cc2C2c3ccccc3CC12 (stereo unspecified),u,u,-32%,-2%,u,u
CS(=O)(=O)Nc1cccc(-c2cc(NCc3cccs3)ncn2)c1,x,-10%,x,x,x,-14%
CNC[C@H](NC[C@@H](NCCCc1ccccc1)c1ccccc1)[C@H](C)O,1%,u,-28%,8%,-28,u
c1ccc(CC[C@@H]2CC[C@@H](CCc3ccccc3)N2)cc1,3%,12µM*,-26%,1%,-2,18µM*
COc1ccc(CNCCc2ccc(Cl)cc2)cc1OCc1ccccc1,u,6.5µM*,-92%,5%,-96*,4.6µM*
Cc1onc(-c2ccccc2)c1C(=O)NC(=S)NNC(=O)c1cc(-c2ccc(F)cc2)n[nH]1,-33%,u,-61%,-1%,3,21µM*
CC(O)CNc1nc2sc3c(c2c(=O)n1CCc1ccccc1)CCCCC3 (stereo unspecified),u,23µM*,-39%,-18%,-82*,16µM*
Clc1cccc(CN2CCc3c([nH]c4ccccc34)C2)c1Cl,u,u,-57%,4%,-62*,23µM*
COc1ccc(Cl)cc1NC(=O)CSc1nc2ccccc2nc1N1CCCCC1,-11%,u,-3%,x,x,21µM*
CC(CC(=O)NCc1ccc(F)cc1)c1ccccc1 (stereo unspecified),2%,-1%,11%,0%,72,-6%
O=C(Cc1ccc(NC(=O)C2CCN(C(=O)C3CCCCC3)CC2)cc1)Nc1ccc(C(=O)N2CCOCC2)cc1,-33%,-7%,-11%,4%,u,-6%
CCN(CC(=O)Nc1ccccc1C(F)(F)F)C(=O)c1cc2c(s1)CCCCC2,-21%,u,-10%,-1%,-53*,23µM*
CSCCC(NC(=O)c1ccccc1Cl)C(=O)N1CCN(C(C)=O)CC1 (stereo unspecified),8%,-9%,-3%,2%,2,0%
Nc1ncnc2c1ncn2[C@@H]1O[C@H](COP(=O)(O)O)[C@@H](O)[C@H]1O,-10%,u,31%,u,-8,4%

# Bioassay records (PubChem)
